# Data as given in ChEMBL document CHEMBL4513216, “Probing the Open Global Health Chemical Diversity Library for Multistage-Active Starting Points for Next-Generation Antimalarials” (ACS Infect Dis, 2020).
# Among all 69,000 compounds or so, about 8,600 (12%) showed an effect of 50% or more. The list comes from a sample in which strong results are over-represented; it also holds similar structures and randomly drawn compounds.
# Tested on: Plasmodium berghei
# Test: Screen against P. berghei liver stage (PbLuc), transformed with Luciferase, at 10uM
# Format: functional, HepG2
# Settings: tested at 10 uM
row,Structure (SMILES),INHIBITION
1,CCC(=O)N1CCCCC1c1nc(N(C)C)ncc1-c1cc(C)no1 (stereo not drawn),22.5%
2,CN(Cc1csc(-c2ccccc2)n1)C(=O)CCn1ccccc1=O,66.9%
3,Cc1cc(OCc2ccc(C(=O)O)s2)ccc1Cl,-61.9%
4,CC(C)(C)c1noc(CN2CCCCC2Cn2cncn2)n1 (stereo not drawn),39.15%
5,CCN(CC)S(=O)(=O)N(Cc1ccccn1)Cc1ccccc1C,61.3%
6,O=C(c1cscn1)N1CC[C@H]2[C@@H]1CCC(=O)N2c1ccccc1,55.5%
7,CCOc1ccc(S(=O)(=O)NC(=O)CC2CCCO2)cc1 (stereo not drawn),-4.94%
8,CNC(=O)[C@H]1C[C@H]2OCC[C@H]2N(CCOc2ccc(Cl)cc2)C1,-52.3%
9,O=C(c1ccncc1)N1CCOC2(COCCN(c3cccnc3)C2)C1 (stereo not drawn),31.4%
10,Cn1cc(CN2C[C@@H]3COC[C@]3(C(=O)NCCc3ccccc3)C2)cn1,32.2%
11,COCc1cc(O)nc(C2CCCN(Cc3ccc(OC)cc3)C2)n1 (stereo not drawn),61.9%
12,CCC(CN1CCN(C)CC1)NC(=O)C1(c2cccc(F)c2)CC1 (stereo not drawn),37.5%
13,Cc1nn(C2CCCC2)c2nc(C(C)(C)CN3CCN(C)CC3)[nH]c12,49.4%
14,CCOc1ccc(C2CCCN2Cc2nnnn2C2CC2)cc1 (stereo not drawn),48.2%
15,CCCc1nc(N[C@H]2COC[C@@H]2N2CCCCC2)c2cnn(C)c2n1,-19.8%
16,O=C(C1CCS(=O)(=O)CC1)N1CCC(c2ccc(F)cc2)C1 (stereo not drawn),-9.51%
17,NC(=O)CC1CCN(C(=O)NCc2ccccc2-n2cccn2)CC1,56.3%
18,COCCC1COC2(CCN(C(=O)c3ccco3)CC2)C1 (stereo not drawn),29.6%
19,c1cnc(N2CCC(c3nccn3CC3CC3)CC2)nc1,36.5%
20,CCc1ccsc1C(=O)NC(C#N)CC (stereo not drawn),30.9%
21,O=C(NC[C@H]1OC[C@@H]2CCN(c3ccccn3)C[C@@H]21)c1ccco1,-0.804%
22,CC(=O)N1CCC1c1cc(N2CC(O)C2)nc(C)n1 (stereo not drawn),3.8%

row,Structure (SMILES),INHIBITION
1,O=S(=O)(NCC1CCCN(Cc2ccccc2F)C1)C1CC1 (stereo not drawn),11.5%
2,Cc1cc(N2CCOC(c3ccccn3)C2)nc(N)n1 (stereo not drawn),2.6925%
3,CCCc1nn(Cc2ccc(Br)s2)c(=O)o1,40.5%
4,Cc1nc(CN2C(=O)CC[C@@H]3[C@H]2CCN3C2CCOC2)cs1 (stereo partly drawn),-54.9%
5,Cn1cc(CN2CC[C@H]3OCC[C@@H](C(=O)Nc4cnccn4)[C@@H]3C2)cn1,38.5%
6,CC(CN1CCCC1=O)NC(=O)NCc1ccccc1-n1cccn1 (stereo not drawn),48.6%
7,Cc1cnn(CC2CCCN2C(=O)CCc2cscn2)c1 (stereo not drawn),19.965%
8,Cc1ccsc1CN(C)Cc1nc2c(cnn2C)c(=O)[nH]1,26.3%
9,O=S(=O)(NCc1ccc(S(=O)(=O)N2CCCC2)s1)c1ccc(F)cc1Cl,18.3%
10,O=C(c1ccncc1)N1CCC(c2nc(O)cc(-c3cccnc3)n2)C1 (stereo not drawn),48.9%
11,CC(C)NC(=O)C1c2c(ncn2C(C)C)CCN1Cc1ccccc1 (stereo not drawn),8.67%
12,N#Cc1nc(COc2ccc3c(c2)OCO3)oc1NC1CC1,47.1%
13,CC(=O)N1CC(=O)N(c2ccccc2)CC12CCN(Cc1cccs1)C2 (stereo not drawn),6.38%
14,CS(=O)(=O)NCCNc1ncnc2cccc(F)c12,24.9%
15,Cc1n[nH]c(C)c1CCC(=O)NCC1CCCN(C2CCCC2)C1 (stereo not drawn),38.6%
16,CCOCC1CN(C(=O)c2cscn2)Cc2cn(C)nc21 (stereo not drawn),17.1%
17,O=C(Nc1ccccc1-c1ccccc1)N1C[C@@H]2CNC[C@]2(C(=O)O)C1,55.4%
18,O=C(CCC(F)(F)F)NCC1CCCS1 (stereo not drawn),31.5%
19,CC(=O)Nc1nc2c(s1)C(C)(C)Nc1ccccc1S2,59%
20,CC(C)CN1CCc2c(CN(C)Cc3ccco3)cncc2C1,-15.2%
21,O=c1c2c[nH]c(N3CCOCC3)nc-2cn1Cc1cccc(F)c1,33.4%
22,CCN(CC1CN(Cc2nc(C3CC3)no2)CCO1)c1cccnn1 (stereo not drawn),87.6%

row,Structure (SMILES),INHIBITION
1,CNC(=O)C1CCN(C(=O)c2coc(COc3ccc(OC)cc3)n2)C1 (stereo not drawn),-66.3%
2,CCNC(=O)N1CCc2ccc(NC(=O)NCc3ccsc3)cc21,47%
3,COC(=O)c1ccc2c(-c3ccnc(N[C@@H](C)CO)n3)c[nH]c2c1,18.9%
4,COCc1ccc(C(=O)N2CCC(Oc3ccccc3)(C(=O)O)CC2)o1,-11.6%
5,Cc1csc(N2CCN(Cc3cccnc3)CC2C)n1 (stereo not drawn),61.8%
6,Cc1ccc(CNC(=O)NCCCO)cc1,0.914%
7,COc1cccc(-c2n[nH]cc2-c2nc(CN3CCCC3)no2)c1,34%
8,Cc1ncc(CN2CCOC(c3ccc(-c4cc[nH]n4)cn3)C2)s1 (stereo not drawn),19.6%
9,O=C(NC1CCCCC1)c1nnc2ccc(N3CCOCC3)cc2n1,-64.4%
10,O=C(Cc1cccc2ccccc12)N1CCC(Nc2cccnn2)CC1,-9.76%
11,COC(=O)N1CCC(c2nnc(Cn3ccnc3)n2C)CC1,1.48%
12,O=C(Cc1ccc2c(c1)CCC2)NCCNc1ncccn1,45.9%
13,O=C(c1cccnc1O)N1CCOC(c2ccc(Cl)cc2)C1 (stereo not drawn),68.6%
14,COc1cc(N2CC[C@@H]3[C@@H](CC2)OCCN3CC2CC2)ncn1,81%
15,CCC=C(C)C(=O)N1CSCC1C(=O)NC1=NCCS1 (stereo not drawn),7.58%
16,Cn1c(C2CC2)nc2c1CCN(CC(=O)Nc1nncs1)C2,17%
17,O=C(CC1[C@H]2CN(Cc3ccsc3)C[C@@H]12)N1CCCC1 (stereo partly drawn),7.5%
18,Cc1noc(C)c1-c1cccc(C2CCCNC2)n1 (stereo not drawn),-57.4%
19,CN(C)Cc1cnc(C2CCN(C(=O)c3cc(F)cc(F)c3)C2)[nH]1 (stereo not drawn),2.05%
20,O=C(c1ccsc1)N1CCO[C@@H]2CN(Cc3nccs3)C[C@@H]2C1,42.1%
21,CCN1CCCC(C)(C(=O)NCc2nccn2Cc2ccccc2)C1 (stereo not drawn),47.2%
22,CC(C)(C)C(CCO)NC(=O)Nc1ccncc1 (stereo not drawn),60.2%

row,Structure (SMILES),INHIBITION
1,O=C(NCc1ccc2c(c1)OCO2)[C@@H]1C=CCN1c1ncccn1,-0.232%
2,Cn1cnc2c1C(COCC1CCOCC1)CN(C(=O)c1ccoc1)C2 (stereo not drawn),40.4%
3,Cc1cc(C)n(CC2CCCN2C(=O)CCNc2ncccn2)n1 (stereo not drawn),-9.4%
4,CNCc1cc(C)n(-c2ccccc2OC)c1C,70.3%
5,Cc1ccc(N2C[C@H]3OCC[C@H]3[C@H](C(=O)NCC3CC3)C2)nn1,49.7%
6,Fc1ccc(CN2CCCC3(CCN(Cc4ncc[nH]4)C3)C2)cc1F (stereo not drawn),26%
7,Cc1nc(-c2cccc(Cl)c2)n(CC(=O)NCC2CCCO2)c(=O)c1C (stereo not drawn),13.8%
8,Cc1cnn(C2CCCN(C(=O)c3cc(-c4ccccc4C)n[nH]3)C2)c1 (stereo not drawn),32%
9,CCN(C)C1COC2(CCN(C(=O)c3ccc(Cl)cc3)CC2)C1 (stereo not drawn),70.3%
10,Cc1cccnc1NC(=O)NCc1cccnc1OC(C)C,19.4%
11,Cc1cnn(Cc2cc(F)ccc2F)c1NC(=O)C1COCCO1 (stereo not drawn),2.01%
12,CN(C)C[C@@H]1CCC[C@@H]2CN(c3cccnc3)C[C@@H]21,-11%
13,c1cc(CN2CCOC(Cn3cccn3)C2)c2c(c1)OCCO2 (stereo not drawn),25.1%
14,Cc1sc2nc(C(F)(F)F)nc(N3CCN(S(C)(=O)=O)CC3)c2c1C,55%
15,CN(CC(=O)NCC1CCCO1)Cc1nc2c(s1)CCCC2 (stereo not drawn),57.1%
16,Cc1ccc(CN2CC[C@H]3OCC[C@@]3(C(=O)N3CCCO3)C2)o1,0.618%
17,CCc1nc(CN2CCCN(c3nc4ccccc4o3)CC2)no1,-8.19%
18,CC(C)N(C)Cc1cnc2n1CCN(Cc1cccc(F)c1)C2,-22.1%
19,Nc1nc(O)cc(N2CCC(c3cc(Cc4ccccc4)n[nH]3)CC2)n1,47%
20,c1ccc(COC[C@H]2CC[C@H]3[C@H](CCN3c3ncccn3)O2)nc1,26.4%
21,CO[C@@H]1CN(c2ccccc2)S(=O)(=O)[C@@]12CCN(S(C)(=O)=O)C2,39.6%
22,Cc1cc(C(=O)NCc2cccnc2N2CCCC(O)C2)c(C)o1 (stereo not drawn),55%

row,Structure (SMILES),INHIBITION
1,Cc1cc(N2CCOC(c3ccncn3)C2)ncn1 (stereo not drawn),26.7%
2,CCCSc1ncccc1C(=O)NCc1ccc(S(N)(=O)=O)cc1,-7.29%
3,O=C1C(N2CC[C@@H](O)C2)CCCN1Cc1cccc(C(F)(F)F)c1 (stereo partly drawn),77.8%
4,Cc1nc(NC(=O)CCc2c(C)nc3cc(O)nn3c2C)sc1C,-14.7%
5,Cc1cc(I)c2c(c1)C(=O)C(CN1CCCC1)(CN1CCCC1)CO2,-55.3%
6,O=C1[C@@H]2CN(c3ncccc3Cl)C[C@]2(C(=O)O)CN1CC1CC1,39.1%
7,CCOC[C@@H]1CC[C@H]2[C@H](CCN2S(=O)(=O)c2ccc(F)cc2)O1,-17.1%
8,Cc1cc2c(=O)n3c(nc2s1)CCN(C(=O)c1ccnn1C)CC3,-16.5%
9,NCCNS(=O)(=O)Cc1ccc(Br)cc1,16.9%
10,O=S(=O)(N1CCCC1)N1CCN(CC2CCCO2)CC1 (stereo not drawn),33.4%
11,N#CCCN(C(=O)CN1CCCC1Cc1ccccc1)c1ccccc1 (stereo not drawn),38.5%
12,CN1CCN(c2nc(O)c3c(-c4ccccn4)ccnc3n2)CC1,-33.2%
13,CCC1(c2ccc(NS(=O)(=O)N(C)C)cc2)CCC(=O)NC1=O (stereo not drawn),18.9%
14,CC(NC(=O)NCC(C)(C)C(N)=O)c1nc(-c2ccccc2)cs1 (stereo not drawn),28.6%
15,COc1cc(C)sc1C(=O)NCCNc1ccccc1,43.1%
16,COc1cc(N2CCOC(c3ccc(F)cc3)C2)ncn1 (stereo not drawn),55.2%
17,CC(C)n1cc(CN2CCCN(C(=O)c3cc(Cl)c[nH]3)CC2)cn1,54.9%
18,Cc1ccc(CNCc2nnc3n2CCCC3C(F)(F)F)o1 (stereo not drawn),4.92%
19,Cn1cnnc1C1CCN(c2cncc(-n3cccn3)n2)CC1,-8.19%
20,CC(C)NC(=O)[C@@H]1CCO[C@@H]2CCN(c3ncccn3)C[C@@H]21,2.41%
